Compounds without any hit were thinned out: in the full panel of roughly 83,000, 20% have a hit.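 48-hour exposure, single concentration, 96-well plates; percent growth endpoint where 0 means no net growth. Active: below 10.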 Activity calls are given as the source filed them.
Experiments:
Assay in all cases: NCI-60 one-dose screen, 48 h (100 = growth as untreated, 0 = no growth, -100 = all killed)
SK-MEL-2 melanoma = settings: 10 µM unless noted
SN12C renal = settings: 10 µM unless noted
ACHN renal = settings: 10 µM unless noted
CAKI-1 renal = settings: 10 µM unless noted
A498 renal = settings: 10 µM unless noted
CCRF-CEM leukemia = settings: 10 µM unless noted
MOLT-4 leukemia = settings: 10 µM unless noted
SR leukemia = settings: 10 µM unless noted
RPMI-8226 leukemia = settings: 10 µM
OVCAR-8 ovarian = settings: 10 µM unless noted
OVCAR-5 ovarian = settings: 10 µM unless noted
OVCAR-4 ovarian = settings: 10 µM unless noted
SK-OV-3 ovarian = settings: 10 µM
IGROV1 ovarian = settings: 10 µM unless noted
OVCAR-3 ovarian = settings: 10 µM unless noted
HS 578T breast = settings: 10 µM unless noted
NCI/ADR-RES ovarian = settings: 10 µM unless noted
EKVX NSCLC = settings: 10 µM unless noted
UO-31 renal = settings: 10 µM unless noted
TK-10 renal = settings: 10 µM unless noted

Measured: growth

Cn1c2ccccc2c2nn(C(=O)c3ccccc3)c(=O)nc21
inactive: SK-MEL-2 melanoma 113% | SN12C renal 102% | ACHN renal 105% | CAKI-1 renal 103% | A498 renal 108% | CCRF-CEM leukemia 96.9% | MOLT-4 leukemia 104% | SR leukemia 93.7% | RPMI-8226 leukemia 98.7% | OVCAR-8 ovarian 117% | OVCAR-5 ovarian 101% | OVCAR-4 ovarian 125% | SK-OV-3 ovarian 116% | IGROV1 ovarian 101% | OVCAR-3 ovarian 122% | HS 578T breast 105% | NCI/ADR-RES ovarian 110%

O=C1c2ccccc2-c2cn(Cc3ccccc3)c3cccc(c23)C1c1cccnc1 (centres undefined)
inactive: EKVX NSCLC 80.5% | SN12C renal 59.5% | UO-31 renal 54.9% | TK-10 renal 55.7% | ACHN renal 51.2% | CAKI-1 renal 51.4% | A498 renal 43.3% | CCRF-CEM leukemia 19.3% | MOLT-4 leukemia 34.8% | RPMI-8226 leukemia 64.5% | OVCAR-8 ovarian 57.9% | OVCAR-5 ovarian 75.9% | OVCAR-4 ovarian 64.3% | SK-OV-3 ovarian 37.6% | IGROV1 ovarian 54.5% | HS 578T breast 78.1% | NCI/ADR-RES ovarian 26.5%
active: SR leukemia 8.31% | OVCAR-3 ovarian 2.21%

O=C(CC(O)c1ccccc1)Nc1ccccn1 (centres undefined)
inactive: EKVX NSCLC 97% | SN12C renal 93.1% | UO-31 renal 77.1% | TK-10 renal 97.9% | ACHN renal 111% | CAKI-1 renal 87.8% | A498 renal 102% | CCRF-CEM leukemia 88.9% | MOLT-4 leukemia 79% | SR leukemia 86.9% | RPMI-8226 leukemia 93.8% | OVCAR-8 ovarian 100% | OVCAR-5 ovarian 104% | OVCAR-4 ovarian 97.1% | SK-OV-3 ovarian 94% | IGROV1 ovarian 108% | OVCAR-3 ovarian 108% | HS 578T breast 106% | NCI/ADR-RES ovarian 106%

N#Cc1c(O)c2c(c(O)c1C#N)C(=O)c1ccccc1C2=O
active: SN12C renal 0.389% | MOLT-4 leukemia 8.65% | OVCAR-8 ovarian 2.33% | NCI/ADR-RES ovarian 0.847%
inactive: EKVX NSCLC 87.3% | UO-31 renal 68.3% | TK-10 renal 87.5% | ACHN renal 56.2% | CAKI-1 renal 85.7% | A498 renal 81.9% | CCRF-CEM leukemia 24.4% | OVCAR-5 ovarian 108% | OVCAR-4 ovarian 10.9% | SK-OV-3 ovarian 109% | IGROV1 ovarian 23.9% | HS 578T breast 70.1%

COc1c(O)c2c3c(c1OC)-c1ccccc1CC3N(S(=O)(=O)c1ccc(C)cc1)CC2 (centres undefined)
active: CCRF-CEM leukemia 1.29% | SR leukemia 9.8% | OVCAR-3 ovarian -10.4%
inactive: EKVX NSCLC 106% | SN12C renal 50% | UO-31 renal 48% | TK-10 renal 83.4% | ACHN renal 50% | CAKI-1 renal 51.1% | A498 renal 88.3% | MOLT-4 leukemia 30.7% | RPMI-8226 leukemia 90.9% | OVCAR-8 ovarian 53.7% | OVCAR-5 ovarian 79.2% | OVCAR-4 ovarian 71.3% | SK-OV-3 ovarian 48.9% | IGROV1 ovarian 65.6% | HS 578T breast 63% | NCI/ADR-RES ovarian 40%

Cc1nn2c(-c3nc4ccc(Cl)cc4[nH]3)c(-c3ccc(F)cc3)nc2s1
inactive: SK-MEL-2 melanoma 105% | SN12C renal 106% | TK-10 renal 97.1% | ACHN renal 102% | CAKI-1 renal 94.8% | A498 renal 76.8% | CCRF-CEM leukemia 72% | MOLT-4 leukemia 72.6% | SR leukemia 72% | RPMI-8226 leukemia 77.6% | OVCAR-8 ovarian 87.7% | OVCAR-5 ovarian 98.5% | OVCAR-4 ovarian 115% | SK-OV-3 ovarian 107% | NCI/ADR-RES ovarian 96.4%

COC(=O)c1cc(-c2ccc(C)cc2)n(C(=O)CSc2nc3sc(C(N)=O)c(C)c3c(=O)n2Cc2ccccc2)n1
active: A498 renal -32.1%
inactive: SK-MEL-2 melanoma 110% | UO-31 renal 87.5% | TK-10 renal 106% | ACHN renal 98.8% | CAKI-1 renal 97.7% | CCRF-CEM leukemia 93.2% | MOLT-4 leukemia 95.1% | SR leukemia 86.9% | RPMI-8226 leukemia 94.4% | OVCAR-8 ovarian 104% | OVCAR-5 ovarian 110% | OVCAR-4 ovarian 100% | SK-OV-3 ovarian 96.8% | OVCAR-3 ovarian 106% | HS 578T breast 107%

O=C1NC(=O)C2(CCCC2C(=O)O)N1 (centres undefined)
inactive: EKVX NSCLC 94.2% | SN12C renal 99.6% | UO-31 renal 96.5% | TK-10 renal 106% | ACHN renal 99.5% | CAKI-1 renal 102% | A498 renal 115% | CCRF-CEM leukemia 91.8% | MOLT-4 leukemia 101% | SR leukemia 90.4% | RPMI-8226 leukemia 103% | OVCAR-8 ovarian 100% | OVCAR-5 ovarian 110% | OVCAR-4 ovarian 99.4% | SK-OV-3 ovarian 119% | IGROV1 ovarian 131% | OVCAR-3 ovarian 120% | HS 578T breast 115% | NCI/ADR-RES ovarian 100%

COc1cc(/C=C/C(=O)CC(=O)/C=C/c2cc(Br)c(OC)c(OC)c2)cc(Br)c1OC
inactive: EKVX NSCLC 105% | SN12C renal 96.6% | UO-31 renal 87.9% | TK-10 renal 109% | ACHN renal 109% | CAKI-1 renal 105% | A498 renal 98.4% | CCRF-CEM leukemia 114% | MOLT-4 leukemia 71.5% | SR leukemia 49.6% | RPMI-8226 leukemia 116% | OVCAR-8 ovarian 102% | OVCAR-5 ovarian 99.1% | OVCAR-4 ovarian 103% | SK-OV-3 ovarian 96.6% | IGROV1 ovarian 109% | HS 578T breast 113% | NCI/ADR-RES ovarian 99.3%

CCCCCn1c(=N)n(CC(O)COc2cccc(C)c2)c2ccccc21 (centres undefined)
active: SK-MEL-2 melanoma -34.1% | CAKI-1 renal 7.06% | A498 renal -3.77% | CCRF-CEM leukemia 8.45% | MOLT-4 leukemia 1.95% | SR leukemia 2.12% | RPMI-8226 leukemia -10.8% | OVCAR-4 ovarian 6.79% | OVCAR-3 ovarian 7.4% | HS 578T breast -0.161% | NCI/ADR-RES ovarian 3.77%
inactive: SN12C renal 12% | TK-10 renal 21.4% | ACHN renal 10.7% | OVCAR-5 ovarian 61.7% | SK-OV-3 ovarian 13.1% | IGROV1 ovarian 28.1%

CN1CCN(C(=O)OCCOCCOC(=O)N2CCN(C)CC2)CC1
inactive: EKVX NSCLC 100% | SN12C renal 99.9% | UO-31 renal 95.8% | TK-10 renal 94.5% | ACHN renal 97% | CAKI-1 renal 131% | A498 renal 93% | MOLT-4 leukemia 52.7% | SR leukemia 95% | RPMI-8226 leukemia 81% | OVCAR-8 ovarian 102% | OVCAR-5 ovarian 104% | OVCAR-4 ovarian 106% | SK-OV-3 ovarian 117% | IGROV1 ovarian 132% | OVCAR-3 ovarian 117% | HS 578T breast 111% | NCI/ADR-RES ovarian 96.3%
active: CCRF-CEM leukemia 8.24%

Brc1ccc(SCN(CSc2ccc(Br)cc2)Cc2ccccc2)cc1
inactive: SK-MEL-2 melanoma 94.6% | SN12C renal 27.3% | TK-10 renal 113% | ACHN renal 87.3% | CAKI-1 renal 73% | A498 renal 56.3% | SR leukemia 34.6% | RPMI-8226 leukemia 36.3% | OVCAR-8 ovarian 74.4% | OVCAR-5 ovarian 90.1% | OVCAR-4 ovarian 75.5% | SK-OV-3 ovarian 93.9% | IGROV1 ovarian 35.6% | HS 578T breast 88.1% | NCI/ADR-RES ovarian 73.4%
active: CCRF-CEM leukemia 4.88%

Cc1ccc(S(=O)(=O)N2CCc3ccc(O)c4c3C2CCc2ccccc2-4)cc1 (centres undefined)
inactive: EKVX NSCLC 104% | SN12C renal 100% | UO-31 renal 67.6% | TK-10 renal 111% | ACHN renal 93.4% | CAKI-1 renal 88.3% | A498 renal 111% | CCRF-CEM leukemia 83% | MOLT-4 leukemia 77.5% | RPMI-8226 leukemia 95.8% | OVCAR-8 ovarian 98.8% | OVCAR-5 ovarian 110% | OVCAR-4 ovarian 106% | SK-OV-3 ovarian 101% | IGROV1 ovarian 113% | OVCAR-3 ovarian 99.1% | HS 578T breast 106% | NCI/ADR-RES ovarian 104%

CCCCCCCCCCCC(=O)[O][Sn]([CH2]CCC)([CH2]CCC)[CH2]CCC
active: SK-MEL-2 melanoma -90.5% | SN12C renal -93.5% | ACHN renal -95.2% | CAKI-1 renal -97.8% | A498 renal -86% | MOLT-4 leukemia -27% | SR leukemia -42.7% | RPMI-8226 leukemia -34% | OVCAR-5 ovarian -96.9% | OVCAR-4 ovarian -98.5% | SK-OV-3 ovarian -100% | IGROV1 ovarian -77.1% | OVCAR-3 ovarian -97.5% | HS 578T breast -20.2% | NCI/ADR-RES ovarian -80.5%

CCCCNNC(=O)c1ccc(Br)cc1
inactive: SK-MEL-2 melanoma 44.5% | SN12C renal 75.1% | ACHN renal 71.4% | CAKI-1 renal 60.1% | A498 renal 30.2% | CCRF-CEM leukemia 46.6% | MOLT-4 leukemia 42.1% | SR leukemia 40.9% | RPMI-8226 leukemia 17.8% | OVCAR-8 ovarian 25.8% | OVCAR-5 ovarian 41.1% | OVCAR-4 ovarian 73.9% | SK-OV-3 ovarian 85% | IGROV1 ovarian 60.1% | OVCAR-3 ovarian 68.8% | HS 578T breast 56.8% | NCI/ADR-RES ovarian 23.5%

FC(F)(F)c1cc(CNc2nc(Cl)ncc2Br)cc(C(F)(F)F)c1
inactive: SK-MEL-2 melanoma 83.6% | SN12C renal 89.3% | TK-10 renal 94% | ACHN renal 94.5% | CAKI-1 renal 76.5% | A498 renal 80.2% | CCRF-CEM leukemia 81.4% | MOLT-4 leukemia 82.4% | SR leukemia 38.2% | RPMI-8226 leukemia 70.9% | OVCAR-8 ovarian 91.5% | OVCAR-5 ovarian 96.6% | OVCAR-4 ovarian 98.5% | SK-OV-3 ovarian 81.1% | IGROV1 ovarian 75% | OVCAR-3 ovarian 85.6% | HS 578T breast 54.5% | NCI/ADR-RES ovarian 92.7%

Cc1ccc(NS(=O)(=O)c2ccc(-c3cnc(C4CC4)o3)cc2)cc1
inactive: SK-MEL-2 melanoma 23.9% | SN12C renal 42.2% | TK-10 renal 64.9% | ACHN renal 46.6% | CAKI-1 renal 38.8% | CCRF-CEM leukemia 35.5% | MOLT-4 leukemia 32% | SR leukemia 33.8% | RPMI-8226 leukemia 37.6% | OVCAR-8 ovarian 49.3% | OVCAR-5 ovarian 48.8% | OVCAR-4 ovarian 59% | IGROV1 ovarian 39.8%
active: OVCAR-3 ovarian -2% | HS 578T breast -2.93% | NCI/ADR-RES ovarian 8.09%
